{
  "source": "paper PMC7862700",
  "about": "“An all-to-all approach to the identification of sequence-specific readers for epigenetic DNA modifications on cytosine”",
  "assay_in_all_cases": "DAPPL (digital affinity profiling via proximity ligation, sequencing); 10 mM Tris-HCl pH 7.5, 50 mM NaCl, 1 mM DTT, 4% glycerol, room temperature, 30 min; GST-TFs on glutathione beads, 16-mer random dsDNA library, 0.1% formaldehyde crosslink after washing; high values mean tight binding",
  "details_in_all_cases": "protein: recombinant; tags: N-terminal GST; dsDNA, one strand shown",
  "key": {"FLI1": {"molecular_target": "T1, FLI1 (Homo sapiens, UniProt Q01543 1-452)", "T1 sequence": "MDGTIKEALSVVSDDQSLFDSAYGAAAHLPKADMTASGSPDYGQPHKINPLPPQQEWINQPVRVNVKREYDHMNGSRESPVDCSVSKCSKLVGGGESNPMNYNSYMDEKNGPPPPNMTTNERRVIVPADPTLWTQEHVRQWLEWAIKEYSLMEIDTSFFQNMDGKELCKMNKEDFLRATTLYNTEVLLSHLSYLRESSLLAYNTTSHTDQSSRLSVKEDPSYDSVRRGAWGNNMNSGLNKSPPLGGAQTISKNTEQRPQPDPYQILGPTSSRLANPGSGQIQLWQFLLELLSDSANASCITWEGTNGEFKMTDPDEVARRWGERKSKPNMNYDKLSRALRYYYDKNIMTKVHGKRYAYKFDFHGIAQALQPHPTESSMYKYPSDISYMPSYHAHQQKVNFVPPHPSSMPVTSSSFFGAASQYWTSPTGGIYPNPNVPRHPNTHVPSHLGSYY", "how_it_was_run": "(§1)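 Sequencing on an Illumina NextSeq500 followed washing, crosslinking with 0.1% formaldehyde, proximity ligation (BsaI/T4 ligase, 1 h, 37 °C) and PCR amplification of pools that had been incubated for 30 min at room temperature with 200 nmole of a random double-stranded 16-mer DNA library in Tris/NaCl/DTT/glycerol buffer. Each pool held DNA-barcoded human transcription factors, expressed in yeast as GST fusions and captured on glutathione beads, plus a tag-only sample. Binding signal is a hexamer's read frequency for a factor divided by its frequency in the tag-only sample.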"}, "ELK1": {"molecular_target": "T2, ELK1 (Homo sapiens, UniProt P19419 1-428)", "T2 sequence": "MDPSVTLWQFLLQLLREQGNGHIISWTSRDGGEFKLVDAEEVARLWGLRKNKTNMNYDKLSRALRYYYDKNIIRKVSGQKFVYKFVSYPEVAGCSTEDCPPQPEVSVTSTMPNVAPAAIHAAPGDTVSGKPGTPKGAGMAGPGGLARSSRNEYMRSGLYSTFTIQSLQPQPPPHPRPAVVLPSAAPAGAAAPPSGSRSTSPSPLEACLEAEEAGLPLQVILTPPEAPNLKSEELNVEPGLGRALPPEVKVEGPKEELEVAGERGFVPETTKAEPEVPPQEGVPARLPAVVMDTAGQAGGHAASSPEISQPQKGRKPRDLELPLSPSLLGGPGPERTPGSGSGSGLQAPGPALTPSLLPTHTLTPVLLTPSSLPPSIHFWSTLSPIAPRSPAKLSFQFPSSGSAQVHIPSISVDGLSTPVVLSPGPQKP", "how_it_was_run": "as §1"}, "GABPA": {"molecular_target": "T3, GABPA (Homo sapiens, UniProt Q06546 1-454)", "T3 sequence": "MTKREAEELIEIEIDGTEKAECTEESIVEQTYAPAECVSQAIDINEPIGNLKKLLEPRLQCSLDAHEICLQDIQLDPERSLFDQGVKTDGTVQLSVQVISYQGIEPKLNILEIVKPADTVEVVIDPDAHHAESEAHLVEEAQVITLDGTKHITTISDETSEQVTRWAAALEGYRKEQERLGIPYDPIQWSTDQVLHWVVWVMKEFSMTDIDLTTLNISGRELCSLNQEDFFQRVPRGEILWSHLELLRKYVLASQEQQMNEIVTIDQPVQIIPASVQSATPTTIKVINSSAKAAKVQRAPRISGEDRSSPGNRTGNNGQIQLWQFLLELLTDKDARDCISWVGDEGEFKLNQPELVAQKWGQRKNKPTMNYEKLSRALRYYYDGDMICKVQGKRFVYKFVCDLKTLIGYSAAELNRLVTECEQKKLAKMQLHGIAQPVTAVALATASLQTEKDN", "how_it_was_run": "as §1"}, "ERG": {"molecular_target": "T4, ERG (Homo sapiens, UniProt P11308 1-479)", "T4 sequence": "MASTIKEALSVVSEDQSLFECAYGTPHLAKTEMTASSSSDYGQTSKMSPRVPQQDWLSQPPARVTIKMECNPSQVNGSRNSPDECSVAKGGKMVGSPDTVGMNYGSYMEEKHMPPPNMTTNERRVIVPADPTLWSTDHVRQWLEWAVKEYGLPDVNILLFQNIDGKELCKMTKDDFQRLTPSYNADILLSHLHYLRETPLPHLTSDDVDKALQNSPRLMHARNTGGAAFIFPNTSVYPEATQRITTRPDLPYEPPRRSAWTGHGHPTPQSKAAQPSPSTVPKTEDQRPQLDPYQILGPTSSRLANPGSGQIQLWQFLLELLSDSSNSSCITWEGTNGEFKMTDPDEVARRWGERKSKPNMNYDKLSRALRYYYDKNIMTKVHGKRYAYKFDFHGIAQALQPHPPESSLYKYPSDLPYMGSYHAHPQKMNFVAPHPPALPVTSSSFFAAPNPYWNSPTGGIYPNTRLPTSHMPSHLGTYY", "how_it_was_run": "as §1"}, "ELF1": {"molecular_target": "ELF1 (Homo sapiens, UniProt P32519 1-619)", "sequence (P32519 whole entry)": "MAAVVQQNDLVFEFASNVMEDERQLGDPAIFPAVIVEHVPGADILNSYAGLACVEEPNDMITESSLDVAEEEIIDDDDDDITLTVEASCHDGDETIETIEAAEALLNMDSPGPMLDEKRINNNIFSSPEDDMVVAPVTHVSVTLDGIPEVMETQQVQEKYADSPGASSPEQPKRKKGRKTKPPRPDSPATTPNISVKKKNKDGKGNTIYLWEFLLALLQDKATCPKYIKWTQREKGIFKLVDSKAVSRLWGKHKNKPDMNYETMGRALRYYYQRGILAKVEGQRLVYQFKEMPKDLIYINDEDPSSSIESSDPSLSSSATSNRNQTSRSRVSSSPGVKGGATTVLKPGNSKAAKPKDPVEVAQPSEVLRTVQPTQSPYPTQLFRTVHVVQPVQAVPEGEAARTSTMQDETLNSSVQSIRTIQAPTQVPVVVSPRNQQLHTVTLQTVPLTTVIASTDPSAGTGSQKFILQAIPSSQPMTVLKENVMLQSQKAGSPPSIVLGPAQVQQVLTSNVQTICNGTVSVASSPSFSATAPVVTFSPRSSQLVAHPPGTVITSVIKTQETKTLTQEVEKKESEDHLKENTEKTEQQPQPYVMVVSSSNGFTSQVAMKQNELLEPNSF", "how_it_was_run": "as §1"}, "EHF": {"molecular_target": "T5, EHF (Homo sapiens, UniProt Q9NZC4 1-300)", "T5 sequence": "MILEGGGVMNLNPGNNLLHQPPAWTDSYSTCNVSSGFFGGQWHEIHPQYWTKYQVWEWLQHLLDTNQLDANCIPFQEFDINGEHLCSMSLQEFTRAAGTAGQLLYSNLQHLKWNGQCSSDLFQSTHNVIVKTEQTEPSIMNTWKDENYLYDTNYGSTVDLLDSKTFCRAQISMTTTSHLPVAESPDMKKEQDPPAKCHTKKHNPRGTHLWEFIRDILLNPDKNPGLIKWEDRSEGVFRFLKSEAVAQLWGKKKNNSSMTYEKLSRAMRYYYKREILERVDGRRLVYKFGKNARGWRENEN", "how_it_was_run": "as §1"}, "SPI1": {"molecular_target": "SPI1 (Homo sapiens, UniProt P17947 1-270)", "how_it_was_run": "as §1"}, "SPIB": {"molecular_target": "SPIB (Homo sapiens, UniProt Q01892 1-262)", "sequence (Q01892 whole entry)": "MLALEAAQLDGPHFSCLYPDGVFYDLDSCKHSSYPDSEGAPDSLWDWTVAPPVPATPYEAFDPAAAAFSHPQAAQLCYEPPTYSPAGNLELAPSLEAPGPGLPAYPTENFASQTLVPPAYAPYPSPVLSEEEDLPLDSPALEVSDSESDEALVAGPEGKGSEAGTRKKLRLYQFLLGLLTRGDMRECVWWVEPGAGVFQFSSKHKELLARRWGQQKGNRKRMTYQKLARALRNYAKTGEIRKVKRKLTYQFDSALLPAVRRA", "how_it_was_run": "as §1"}, "ELK3": {"molecular_target": "T6, ELK3 (Homo sapiens, UniProt P41970 1-407)", "T6 sequence": "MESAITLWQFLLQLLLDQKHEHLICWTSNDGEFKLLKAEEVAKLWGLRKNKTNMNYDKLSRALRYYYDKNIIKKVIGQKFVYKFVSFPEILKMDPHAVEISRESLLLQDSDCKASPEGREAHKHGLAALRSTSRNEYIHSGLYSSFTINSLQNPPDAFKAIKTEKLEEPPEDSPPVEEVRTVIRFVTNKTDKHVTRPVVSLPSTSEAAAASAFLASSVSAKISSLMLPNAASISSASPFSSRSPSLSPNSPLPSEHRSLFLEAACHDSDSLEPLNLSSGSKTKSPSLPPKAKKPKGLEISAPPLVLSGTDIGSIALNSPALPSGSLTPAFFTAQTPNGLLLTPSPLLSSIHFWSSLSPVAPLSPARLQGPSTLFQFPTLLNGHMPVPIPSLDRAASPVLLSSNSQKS", "how_it_was_run": "as §1"}},
  "data": [
    {"sequence": "TCCACA", "values": [
      {"measurement": "binding signal", "setting": "FLI1", "result": "1.3 fold enrichment (6-mer frequency, TF over GST control)"},
      {"measurement": "binding signal", "setting": "ELK1", "result": "1.27 fold enrichment (6-mer frequency, TF over GST control)"},
      {"measurement": "binding signal", "setting": "GABPA", "result": "1.26 fold enrichment (6-mer frequency, TF over GST control)"},
      {"measurement": "binding signal", "setting": "ERG", "result": "1.19 fold enrichment (6-mer frequency, TF over GST control)"},
      {"measurement": "binding signal", "setting": "ELF1", "result": "1.23 fold enrichment (6-mer frequency, TF over GST control)"},
      {"measurement": "binding signal", "setting": "EHF", "result": "1.25 fold enrichment (6-mer frequency, TF over GST control)"},
      {"measurement": "binding signal", "setting": "SPI1", "result": "1.28 fold enrichment (6-mer frequency, TF over GST control)"},
      {"measurement": "binding signal", "setting": "SPIB", "result": "1.14 fold enrichment (6-mer frequency, TF over GST control)"},
      {"measurement": "binding signal", "setting": "ELK3", "result": "1.35 fold enrichment (6-mer frequency, TF over GST control)"}
    ]}
  ]
}
